# For some of these results: Measured potencies and affinities stand elsewhere.
# Columns and labels:
# Set-up in all cases: scale not given: direction of the effect not stated beside the values
# [1] = target: Protein translocase subunit SecA (Escherichia coli (strain K12)) (UniProt P10408); assay: Assay to Identify E. coli SecA ATPase Inhibitors; type: functional; conditions: 30 µM
# [2] = target: T1, Ubiquitin-activating enzyme e1, putative (Leishmania donovani (strain BPK282A1)) (UniProt E9BSI1); assay: Leishmania donovani Ubiquitin Activating Enzyme (LdE1); type: functional; conditions: 30 µM
# T1 sequence (whole entry): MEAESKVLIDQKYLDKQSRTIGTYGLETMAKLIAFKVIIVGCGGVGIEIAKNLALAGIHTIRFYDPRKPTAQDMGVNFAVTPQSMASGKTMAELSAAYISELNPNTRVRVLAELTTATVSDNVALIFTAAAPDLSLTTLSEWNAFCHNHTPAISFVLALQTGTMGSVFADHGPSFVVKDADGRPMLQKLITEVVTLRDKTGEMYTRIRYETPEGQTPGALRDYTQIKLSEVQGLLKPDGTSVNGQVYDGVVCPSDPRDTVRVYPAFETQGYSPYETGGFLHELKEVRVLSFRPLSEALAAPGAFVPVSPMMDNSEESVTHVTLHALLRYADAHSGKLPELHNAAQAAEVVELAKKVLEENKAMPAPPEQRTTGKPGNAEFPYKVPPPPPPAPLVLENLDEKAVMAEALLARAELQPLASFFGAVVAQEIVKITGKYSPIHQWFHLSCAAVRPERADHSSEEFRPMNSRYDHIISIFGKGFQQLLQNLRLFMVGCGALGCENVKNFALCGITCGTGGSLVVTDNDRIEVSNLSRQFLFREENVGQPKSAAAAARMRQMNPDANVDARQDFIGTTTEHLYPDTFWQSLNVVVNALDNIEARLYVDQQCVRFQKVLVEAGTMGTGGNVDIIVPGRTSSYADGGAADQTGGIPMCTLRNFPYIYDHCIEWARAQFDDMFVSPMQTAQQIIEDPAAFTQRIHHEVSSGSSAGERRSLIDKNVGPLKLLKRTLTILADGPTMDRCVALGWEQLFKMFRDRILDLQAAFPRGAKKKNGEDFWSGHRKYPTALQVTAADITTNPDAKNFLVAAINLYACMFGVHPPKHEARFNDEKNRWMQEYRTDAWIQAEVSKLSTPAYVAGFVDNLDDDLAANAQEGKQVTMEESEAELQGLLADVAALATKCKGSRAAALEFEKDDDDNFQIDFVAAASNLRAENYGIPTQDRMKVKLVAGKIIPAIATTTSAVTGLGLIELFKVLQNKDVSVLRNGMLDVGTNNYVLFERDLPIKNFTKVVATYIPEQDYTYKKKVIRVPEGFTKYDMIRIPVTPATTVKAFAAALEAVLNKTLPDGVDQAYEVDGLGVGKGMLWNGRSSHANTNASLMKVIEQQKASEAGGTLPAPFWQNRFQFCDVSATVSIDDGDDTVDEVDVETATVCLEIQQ
# [3] = target: AMP-activated protein kinase, AMPK (Homo sapiens) (UniProt P54646+O43741+P54619+Q9UGJ0+Q9Y478+Q13131+Q9UGI9); assay: AMP-dependent Kinase enzyme assay. An in vitro enzyme assay that detects ADP turnover that is directly proportional to AMPK activity. This uses naive AMPK that is activated during the assay with MK-8722; type: functional; conditions: 30 µM
# [4] = target: Sialic acid-binding Ig-like lectin 9 (Homo sapiens) (UniProt Q9Y336); assay: Hs-Siglec9 ALPHAscreen SOP 20170721; conditions: 10 µM
# Sequence of Sialic acid-binding Ig-like lectin 9 (Homo sapiens) (Q9Y336 whole entry): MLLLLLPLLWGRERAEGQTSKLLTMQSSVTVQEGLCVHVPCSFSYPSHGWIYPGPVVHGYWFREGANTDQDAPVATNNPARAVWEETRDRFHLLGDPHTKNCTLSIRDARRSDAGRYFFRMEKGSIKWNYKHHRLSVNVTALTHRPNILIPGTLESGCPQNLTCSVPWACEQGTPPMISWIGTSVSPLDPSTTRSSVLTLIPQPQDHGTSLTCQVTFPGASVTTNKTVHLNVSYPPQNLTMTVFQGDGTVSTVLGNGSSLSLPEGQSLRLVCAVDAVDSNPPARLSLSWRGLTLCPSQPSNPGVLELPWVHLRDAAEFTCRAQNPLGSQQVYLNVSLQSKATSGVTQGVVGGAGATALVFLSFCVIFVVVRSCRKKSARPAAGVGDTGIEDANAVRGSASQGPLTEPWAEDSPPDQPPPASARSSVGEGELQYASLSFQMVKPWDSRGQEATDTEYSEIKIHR
# [5] = system: Trypanosoma cruzi; assay: Trypanosoma cruzi phosphomannomutase and mannose-1-phosphate guanylyltransferase assay; type: functional; conditions: 10 µM
# [6] = target: T2, Arginase-2, mitochondrial (Homo sapiens) (UniProt P78540); assay: in vitro enzyme assay to detect the production of urea directly proportional to the activity of Arginase II; type: functional; conditions: 33.3 µM; note: in the data most compounds retested in dose-response had high values
# T2 sequence (whole entry): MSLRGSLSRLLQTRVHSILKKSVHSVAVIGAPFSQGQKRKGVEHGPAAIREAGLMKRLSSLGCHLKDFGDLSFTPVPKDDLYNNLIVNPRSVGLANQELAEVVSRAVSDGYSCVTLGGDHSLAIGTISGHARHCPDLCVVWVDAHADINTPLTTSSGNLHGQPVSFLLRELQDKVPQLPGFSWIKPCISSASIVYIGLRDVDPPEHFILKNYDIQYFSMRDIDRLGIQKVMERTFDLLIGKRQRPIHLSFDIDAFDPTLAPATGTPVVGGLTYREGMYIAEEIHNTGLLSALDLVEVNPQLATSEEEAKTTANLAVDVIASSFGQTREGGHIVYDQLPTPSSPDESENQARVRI
# [7] = target: T3, Proteasome subunit beta (Trypanosoma cruzi) (UniProt O96673); assay: Trypanosoma cruzi proteasome chymotrypsin-like activity (TcProtChymo) assay.; note: in the data most compounds retested in dose-response had high values; type: functional; conditions: 9.37 µM
# T3 sequence (whole entry): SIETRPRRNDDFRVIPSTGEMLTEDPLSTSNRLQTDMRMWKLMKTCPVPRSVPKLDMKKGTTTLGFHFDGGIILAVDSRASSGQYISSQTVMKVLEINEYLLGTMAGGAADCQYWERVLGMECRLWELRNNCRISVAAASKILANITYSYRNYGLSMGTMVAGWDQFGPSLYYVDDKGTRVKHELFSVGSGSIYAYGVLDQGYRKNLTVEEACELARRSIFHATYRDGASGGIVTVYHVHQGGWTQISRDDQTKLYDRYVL
# [8] = species: Homo sapiens; assay: To identify inhibition of the IFN signalling (Jak-Stat) pathway via expression of an eGFP reporter gene under the control of an IFN-stimulated response element (ISRE) containing MxA promoter.; type: functional; conditions: 30 µM
# [9] = target: T4, Tyrosyl-tRNA synthetase, putative (Trypanosoma cruzi (strain CL Brener)) (UniProt Q4DSP6); assay: Trypanosoma cruzi tyrosyl tRNA synthetase (TcYRS) _High Tyrosine SOP; type: functional; conditions: 30 µM; note: in the data most compounds retested in dose-response had high values
# T4 sequence (whole entry): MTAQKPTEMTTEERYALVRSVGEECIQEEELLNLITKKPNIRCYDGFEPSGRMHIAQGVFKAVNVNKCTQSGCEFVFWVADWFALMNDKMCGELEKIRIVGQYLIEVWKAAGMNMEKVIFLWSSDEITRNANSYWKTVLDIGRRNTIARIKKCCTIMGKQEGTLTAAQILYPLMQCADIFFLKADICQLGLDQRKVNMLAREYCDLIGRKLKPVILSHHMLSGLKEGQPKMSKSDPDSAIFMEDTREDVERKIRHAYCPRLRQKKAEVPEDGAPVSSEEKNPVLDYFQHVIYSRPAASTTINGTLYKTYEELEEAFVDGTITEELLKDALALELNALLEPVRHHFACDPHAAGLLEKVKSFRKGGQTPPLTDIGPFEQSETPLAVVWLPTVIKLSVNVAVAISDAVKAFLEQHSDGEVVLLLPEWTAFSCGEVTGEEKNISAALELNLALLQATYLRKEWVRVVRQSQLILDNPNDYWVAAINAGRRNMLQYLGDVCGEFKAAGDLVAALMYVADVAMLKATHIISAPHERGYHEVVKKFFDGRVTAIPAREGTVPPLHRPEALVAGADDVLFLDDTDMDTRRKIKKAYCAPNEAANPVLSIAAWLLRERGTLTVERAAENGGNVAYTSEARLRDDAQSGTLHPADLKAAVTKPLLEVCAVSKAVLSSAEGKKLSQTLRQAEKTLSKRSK
# [10] = target: T4, Tyrosyl-tRNA synthetase, putative (Trypanosoma cruzi (strain CL Brener)); assay: Trypanosoma cruzi tyrosyl tRNA synthetase (TcYRS) SOP; type: functional; conditions: 30 µM
# [11] = target: Chromo domain-containing protein 1 (Saccharomyces cerevisiae (strain ATCC 204508 / S288c) (Baker's yeast)) (UniProt P32657); assay: ScCHD-1 Enzyme Inhibition Assay; type: functional; conditions: 30 µM; note: in the data most compounds retested in dose-response had high values
# Sequence of Chromo domain-containing protein 1 (Saccharomyces cerevisiae (strain ATCC 204508 / S288c) (Baker's yeast)) (P32657 whole entry, the tested form may be a part): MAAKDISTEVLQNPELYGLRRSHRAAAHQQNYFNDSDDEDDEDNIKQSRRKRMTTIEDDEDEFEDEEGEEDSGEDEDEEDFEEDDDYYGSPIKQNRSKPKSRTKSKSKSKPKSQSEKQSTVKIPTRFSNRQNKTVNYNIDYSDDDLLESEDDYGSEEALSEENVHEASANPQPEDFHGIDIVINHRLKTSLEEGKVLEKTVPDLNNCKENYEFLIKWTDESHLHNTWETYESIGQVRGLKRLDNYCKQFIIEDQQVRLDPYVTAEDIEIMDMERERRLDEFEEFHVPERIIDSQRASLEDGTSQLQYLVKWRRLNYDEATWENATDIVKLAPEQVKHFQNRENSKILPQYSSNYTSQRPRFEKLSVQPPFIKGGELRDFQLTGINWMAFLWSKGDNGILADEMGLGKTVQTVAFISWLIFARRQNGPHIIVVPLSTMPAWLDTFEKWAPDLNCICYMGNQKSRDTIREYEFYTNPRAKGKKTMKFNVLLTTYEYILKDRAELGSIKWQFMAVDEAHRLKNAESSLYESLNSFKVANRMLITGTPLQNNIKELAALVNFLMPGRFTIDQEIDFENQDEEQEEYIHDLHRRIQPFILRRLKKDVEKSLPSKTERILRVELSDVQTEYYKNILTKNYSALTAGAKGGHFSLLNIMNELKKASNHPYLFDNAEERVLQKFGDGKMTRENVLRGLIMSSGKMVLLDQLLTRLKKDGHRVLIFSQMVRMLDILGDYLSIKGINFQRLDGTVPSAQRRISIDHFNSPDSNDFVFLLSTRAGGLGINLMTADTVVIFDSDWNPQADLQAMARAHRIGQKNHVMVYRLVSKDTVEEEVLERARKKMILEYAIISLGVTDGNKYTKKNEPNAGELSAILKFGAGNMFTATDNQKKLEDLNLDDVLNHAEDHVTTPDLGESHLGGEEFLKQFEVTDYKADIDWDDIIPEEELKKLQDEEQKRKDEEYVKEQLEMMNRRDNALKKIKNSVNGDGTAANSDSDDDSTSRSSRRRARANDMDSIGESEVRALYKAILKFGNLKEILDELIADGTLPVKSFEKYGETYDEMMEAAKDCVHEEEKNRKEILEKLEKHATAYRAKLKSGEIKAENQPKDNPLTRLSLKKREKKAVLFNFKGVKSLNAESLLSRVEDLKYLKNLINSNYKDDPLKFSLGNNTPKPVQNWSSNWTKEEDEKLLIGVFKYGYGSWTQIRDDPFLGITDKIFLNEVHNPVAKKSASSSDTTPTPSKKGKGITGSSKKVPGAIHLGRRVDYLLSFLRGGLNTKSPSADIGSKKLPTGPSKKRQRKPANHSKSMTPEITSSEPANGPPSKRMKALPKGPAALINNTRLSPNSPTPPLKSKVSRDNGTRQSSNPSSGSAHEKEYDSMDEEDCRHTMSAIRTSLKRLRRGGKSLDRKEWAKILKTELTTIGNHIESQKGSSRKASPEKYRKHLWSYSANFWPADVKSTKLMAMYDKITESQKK
# Sequence of Protein translocase subunit SecA (Escherichia coli (strain K12)) (P10408 whole entry): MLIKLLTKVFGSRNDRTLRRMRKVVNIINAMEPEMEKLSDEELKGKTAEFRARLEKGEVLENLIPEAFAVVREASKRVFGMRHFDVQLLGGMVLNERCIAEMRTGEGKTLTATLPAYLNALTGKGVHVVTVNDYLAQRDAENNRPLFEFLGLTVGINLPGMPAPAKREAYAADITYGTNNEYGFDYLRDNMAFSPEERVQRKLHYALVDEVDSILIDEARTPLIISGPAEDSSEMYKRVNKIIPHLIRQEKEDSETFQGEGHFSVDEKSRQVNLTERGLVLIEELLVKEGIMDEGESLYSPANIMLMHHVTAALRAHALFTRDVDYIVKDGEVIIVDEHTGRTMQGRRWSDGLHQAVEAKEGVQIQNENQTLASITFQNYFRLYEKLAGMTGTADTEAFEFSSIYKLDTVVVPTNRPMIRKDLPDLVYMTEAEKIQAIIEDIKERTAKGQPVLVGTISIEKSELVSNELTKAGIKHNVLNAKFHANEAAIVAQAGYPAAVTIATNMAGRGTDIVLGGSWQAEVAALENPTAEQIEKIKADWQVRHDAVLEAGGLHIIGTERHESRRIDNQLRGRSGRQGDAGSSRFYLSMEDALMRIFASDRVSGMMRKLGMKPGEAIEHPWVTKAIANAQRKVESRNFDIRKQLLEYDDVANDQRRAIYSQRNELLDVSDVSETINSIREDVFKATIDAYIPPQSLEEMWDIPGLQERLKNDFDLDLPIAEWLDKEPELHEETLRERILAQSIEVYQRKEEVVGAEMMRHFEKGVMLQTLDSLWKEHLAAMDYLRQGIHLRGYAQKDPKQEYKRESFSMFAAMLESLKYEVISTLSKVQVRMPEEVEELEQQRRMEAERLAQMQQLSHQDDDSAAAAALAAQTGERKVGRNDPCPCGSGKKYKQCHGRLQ
Structure (SMILES),Percent Effect [1] [%],Percent Effect [2] [%],Percent Effect [3] [%],Percent Effect [4] [%],Percent Effect [5] [%],Percent Effect [6] [%],Percent Effect [7] [%],Percent Effect [8] [%],Percent Effect [9] [%],Percent Effect [10] [%],Percent Effect [11] [%]
CCc1ccc(C2CCCCCN2Cc2nc(CCOC)no2)o1 (configuration not stated),-1.49,2.6,3.4,5.24,3.05,-9.65,16.5,19.7,-14,-18.5,-9.18
CC(C)C(Sc1nnnn1C1CC1)C(=O)NCc1cccnc1 (configuration not stated),-3.26,5.2,3.52,-3.03,-5.24,17.8,13.3,27.7,6.8,19.5,-3.93
COc1c(C)cnc(CN2CCC(N(C)C(C)C(N)=O)CC2)c1C (configuration not stated),-2.36,13,3.82,-8.74,-3.56,-0.712,8.95,42.8,8.74,14.6,-7.36
Cn1cc(C2CCCN2C(=O)c2ccc(Br)o2)cn1 (configuration not stated),-4.98,13.2,2.02,-8.81,-3.64,1.08,1.27,16.1,0.493,1.24,1.07
O=S(=O)(N1CCCCC1)N1CCc2nc(C3CCNCC3)ncc2C1,-2.16,-4.05,0.892,4.08,-1.78,-3.94,12.8,5.01,3.23,1.3,-20.6
Cc1ccc(S(=O)(=O)N2CSCC2C(=O)N(C)C2CC2)cc1Cl (configuration not stated),-5.45,5.41,-2.19,10.8,6.16,1.74,7.47,5.7,0,3.7,-5.33
CN1CCc2c(C#N)c(NCCCN3CCOCC3)n3cnnc3c2C1,-3.76,10.5,2.8,1.44,-1.46,-1.18,13.7,-9.43,4.25,10.4,-1.19
Cc1cncc(C2CCCN(C(=O)c3scnc3C)C2)n1 (configuration not stated),-5.85,1.35,3.8,2.37,0.395,-2.09,7.33,2.09,3.23,11.7,-22.3
COc1ccc(C(=O)N2CCCC(C)C2)cc1F (configuration not stated),-4.09,24.3,-19.3,-3.4,2.17,-15.6,16.2,18.6,4.43,18.5,-9.54
CCC(CO)N(Cc1ccccn1)C(=O)c1ccc2c(c1)CCO2 (configuration not stated),-5.75,10.7,-10.8,36.5,7.89,15.6,13.4,12.5,0.546,16.1,-5.21
CN(Cc1ccc2c(c1)OCO2)Cc1nc2c(cnn2C)c(=O)[nH]1,-3.58,5.26,0.733,-4.42,0.467,-4.32,-0.592,4.07,8.37,6.17,-3.9
COCCNc1ccc(CNC(=O)Nc2cn[nH]c2)cc1,-0.0653,20.2,-7.85,0.901,-10.5,3.42,1.06,20.9,3.45,11.4,-5.01
O=C(Cn1ccnc1)N1C[C@@H]2CC[C@H](Oc3ccccc3)[C@@H]2C1,-4.17,9.46,7.42,-4.28,2.77,-1.16,16.2,12.3,3.23,11.7,-11.8
CN(C)C(C(=O)N1CCC(N2CCSCC2)CC1)c1ccccc1F (configuration not stated),-0.819,12.5,-3.64,4.95,1.46,22.5,20.7,-4.19,10.5,20.5,-1.59
Cc1cc(C)n(CCCNC(=O)C(C)NC(=O)c2ccccc2Cl)n1 (configuration not stated),-2.06,5.26,4.16,-4.01,-2.63,0,6.81,-13.1,5.32,10.4,-5.43
COCC1CN(Cc2ccncc2)Cc2nnn(CC3CC3)c21 (configuration not stated),-1.08,0,2.57,2.54,0.688,-1.38,1.33,-3.55,0,-1.24,3.24
CCN(CC1CCOC1)C(=O)c1ccccc1N1CCOCC1 (configuration not stated),-3.71,23.7,-4.13,-10.1,-3.08,1.8,4.82,12.3,5.42,11.1,-5.45

# Source: ChEMBL document CHEMBL3988442, “University of Dundee, Small-Polar-MMV Screening Library” (2021)
